Test results: PubChem BioAssay (NCI)
About 83,000 compounds went through this panel and 20% of them were active in at least one assay; those are over-represented in the sample as a whole.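 48-hour exposure, single concentration, 96-well plates; percent growth endpoint where 0 means no net growth. Active: below 10.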 Values without a mark were called inactive. Activity calls are given as the source filed them.

What was measured:
Experiment in all cases: NCI-60 one-dose screen, 48 h (100 = growth as untreated, 0 = no growth, -100 = all killed)
Settings in all cases: 10 µM unless noted
SR leukemia = tested on: SR leukemia
RPMI-8226 leukemia = tested on: RPMI-8226 leukemia
OVCAR-8 ovarian = tested on: OVCAR-8 ovarian
OVCAR-5 ovarian = tested on: OVCAR-5 ovarian
OVCAR-4 ovarian = tested on: OVCAR-4 ovarian
SK-OV-3 ovarian = tested on: SK-OV-3 ovarian
IGROV1 ovarian = tested on: IGROV1 ovarian
OVCAR-3 ovarian = tested on: OVCAR-3 ovarian
HS 578T breast = tested on: HS 578T breast
NCI/ADR-RES ovarian = tested on: NCI/ADR-RES ovarian

| SMILES | growth (SR leukemia) | growth (RPMI-8226 leukemia) | growth (OVCAR-8 ovarian) | growth (OVCAR-5 ovarian) | growth (OVCAR-4 ovarian) | growth (SK-OV-3 ovarian) | growth (IGROV1 ovarian) | growth (OVCAR-3 ovarian) | growth (HS 578T breast) | growth (NCI/ADR-RES ovarian) |
| --- | --- | --- | --- | --- | --- | --- | --- | --- | --- | --- |
| COc1ccc(C(=O)c2cc(C)c(OC)c(C)c2)c(OC)c1N(C(=O)C(Cl)Cl)C(=O)C(Cl)Cl | 20.7% | 19.9% | 16% | 33.1% | 62.1% | 1.2% (active) | 31.3% | -13.4% (active) | 22.1% | -1.2% (active) |
| C#CC(=O)Nc1cccc2c1cc(C)n2-c1nc2c(c(NCc3ccccc3)n1)CCCC2 | -32.2% (active) | -22.3% (active) | -14% (active) | -16% (active) | -35.7% (active) | -94.4% (active) | -28.1% (active) | -9.24% (active) | -7.53% (active) | 6.91% (active) |
| CC[C@@]12C=CCN3CC[C@]4(c5cc(NC(=O)COc6cc(OCC(=O)Nc7cc8c(cc7OC)N(C)[C@H]7[C@@](O)(C(=O)OC)[C@H](OC(C)=O)[C@]9(CC)C=CCN%10CC[C@]87[C@@H]%109)cc7oc(-c8ccccc8)cc(=O)c67)c(OC)cc5N(C)[C@@H]4[C@](O)(C(=O)OC)[C@H]1OC(C)=O)[C@H]32 | 10.6% | 8.92% (active) | 28.8% | 30.2% | 28.8% | 23.5% | -70% (active) | -26.8% (active) | 39.4% | 95.5% |
| CN(Cc1ccccc1)c1nc(Cl)c(C2CC(c3ccc(Cl)cc3)=Cc3[nH][nH]c(=O)c32)s1 (stereo not given) | 94.2% | 92.5% | 94.5% | 97.5% | 116% | 101% | 88.1% | 95% | 96.4% | 89.6% |
| COc1ccc(-c2ncc(-c3ccccc3)[nH]2)cc1OC | 11% | 89.5% | 113% | 113% | 116% | 125% | 119% | 103% | 102% | 121% |
| Clc1ccc2c(c1)c(-c1ccccc1)nc1nncn12 | 83.8% | 103% | 106% | 115% | 121% | 107% | 109% | 110% | 106% | 101% |
| N#CC1=C(N)Oc2c(ccc3ccccc23)C1c1ccc([N+](=O)[O-])cc1 (stereo not given) | 20.2% | 89.5% | 93.3% | 95.7% | 90.8% | 80% | 50.4% | 76.5% | 87.5% | 52.8% |
| COc1cc2nc(-c3ccc(C(F)(F)F)cc3)cc(OCCCN3CCCCC3)c2cc1OC | 8.2% (active) | 24.8% | 52.4% | 57.7% | 54.7% | 77.8% | 31.8% | 60.1% | 59.1% | 49.7% |
| OC(c1ccccc1)c1ccccn1 (stereo not given) | 99.1% | 101% | 95.9% | 108% | 116% | 92% | 106% | 105% | 91% | 110% |
| COc1ccc(C2CC(c3cccc(Nc4ccncc4)c3)=NN2c2ccccc2)cc1 (stereo not given) | 2.73% (active) | -6.86% (active) | 20.5% | 79.7% | 51.8% | 67.7% | 43.7% | 61.3% | 68.5% | 69.9% |
| N#Cc1cc(-c2nc3ccccc3s2)c(=O)n(NS(=O)(=O)c2ccc(Cl)cc2)c1N | 110% | 100% | 110% | 102% | 103% | 83.7% | 95.5% | 107% | 99.7% | 104% |
| Nc1c(C(=O)Nc2cccc3ccncc23)sc2nc3c(cc12)C(=O)CCC3 | 33.3% | 64.6% | 68.1% | 68.5% | 80.7% | 35.3% | 57.8% | 3.84% (active) | 21.3% | 68.4% |
| CNC(=O)c1c(NC(=O)c2ccc(C(C)C)cc2)sc2c(CN(C)C)c(O)ccc12 | -9.94% (active) | 22.5% | 112% | 106% | 98.6% | 99.7% | 90.5% | 99.3% | 89.6% | 91.3% |
| Cc1cc(C(=O)Nc2ncnc3nc[nH]c23)no1 | 89.6% | 95% | 102% | 116% | 114% | 97.2% | 89.6% | 108% | 95.5% | 106% |
| S=c1[nH]cccc1-c1nnc2n1Nc1nc3ccc(Cl)cc3cc1CS2 | 85.6% | 98.1% | 102% | 95.3% | 101% | 94.3% | 90.1% | 105% | 89.3% | 99.3% |
| O=C(Nc1nc(-c2ccccc2Cl)cs1)c1cc(-c2ccccc2)nc2ccc(Cl)cc12 | 21.9% | 21.4% | 19.2% | 93.2% | 76% | 95.5% | 59.7% | 28.1% | 76.4% | 16.5% |
| O=C(O)c1cn(C2CC2)c2cc(N3CCN(C(=O)C[n+]4cccc5ccccc54)CC3)c(F)cc2c1=O | 15.6% | 61.1% | 74.1% | 100% | 54.5% | 106% | 92.7% | 51.1% | 84.9% | 93.8% |
| CC(=O)Nc1ccc(C(=O)Nc2cc(-c3ccccc3)ccc2N)cc1 | 39.4% | 83.6% | 54.9% | 60.5% | 76.7% | 67.9% | 94% | 75.2% | 92% | 42.9% |
| O=C(CCN1CCCC1)Nc1ccc2c(Nc3ccccc3)c3ccccc3nc2c1 | -14.9% (active) | -27.3% (active) | 7.5% (active) | 20% | -4.97% (active) | 23.8% | 13.5% | -25% (active) | 32.2% | 47.1% |
| O=S(=O)(NCCCNc1nccc(-c2c(-c3cccc(O)c3)nc3occn23)n1)c1ccc(Br)cc1 | 89.8% | 86.4% | 86% | 137% | 118% | 94% | 79.2% | 102% | 91.6% | 107% |
| COc1ccc(C(=O)c2cc3c(N)c(C(=O)Nc4cccc(Cl)c4)sc3nc2C)cc1 | -18.2% (active) | 9.77% (active) | 27.1% | 49.3% | 49.5% | 44% | 47.9% | 0.514% (active) | 18.5% | 8.84% (active) |
